A selection: hits, their analogues and other compounds. The true share with any hit is near 6.2%.
FMDV inh – High Throughput Screening for Foot and Mouth Disease Virus Antivirals; 410,000 compounds, 1.2% hits; FMDV antiviral cell-based qHTS; Potency, µM (doses to about 57.9 µM), for inactives: top-dose activity change, negative = inhibition, hits mostly inhibitors; AID 1159524, 2015; calls by dose curve; tested in HEK293T cells; note: read-out not given here; potency is the fitted concentration of half-maximal effect; nearly all actives have a fitted effect of over 45% in size
HCMV antiviral – qHTS Assay for inhibitors of the human cytomegalovirus (HCMV) | HFF cells, HCMV-luciferase reporter, 72 h; active compounds read low | activity change, negative = inhibition, % at 57.5 µM | 410,000 compounds, 4.5% hits | AID 1259415, 2018; in the data active = activity change below about -60%; inconclusive = no clear call, values can overlap the other calls; inactive = above about -39%
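HFF cells seeded 16 h at 37C, treated with compounds, infected with luciferase-reporter HCMV at MOI 1 PFU/cell; luciferase read at 72 h post infection, normalized to buffer-only and Salinomycin controls.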
Marburg entry inh – qHTS for inhibitors of binding or entry into cells for Marburg Virus | Potency, µM (titrated, usually from 37.8 µM), for the others: top-dose activity change, negative = inhibition, hits mostly inhibitors | Marburg virus pseudotyped entry inhibition, cell reporter | 300,000 compounds, 1.8% hits; calls by dose curve; tested in HEK293 cells; note: potency is the fitted concentration of half-maximal effect
Lassa entry inh – qHTS for Inhibitors of binding or entry into cells for Lassa Virus; Lassa virus pseudotype entry inhibition, cell reporter; Potency, µM (top dose mostly 37.9 µM), inactives show at the highest dose activity change, negative = inhibition, most hits filed as inhibitors; 300,000 compounds, 1.2% hits; calls by dose curve; tested in HEK293 cells; note: potency is the fitted concentration of half-maximal effect; nearly all actives have a fitted effect of over 50% in size
* = called active by the depositor; ! = not confirmed by another sample; [ ] = remark or other dose. % is set by controls: 0 for no effect and ±100 for the full control effect.

What do the screens show for `Cc1ccc(S(=O)(=O)NCC2CCC(C(=O)N(C)Cc3ccccc3)CC2)cc1` (centres undefined)?
FMDV inh: -12%; HCMV antiviral: 0; Lassa entry inh: inconclusive

Results for Cc1cccc(NC(=S)Nc2ccc(Oc3ccccc3)cc2)n1 ?
FMDV inh: -16%; HCMV antiviral: -61*; Marburg entry inh: inconclusive; Lassa entry inh: -18%

How did CCCCn1c(=N)n(CC(O)COc2cccc(C)c2)c2ccccc21 (centres undefined) do in these assays?
FMDV inh: inconclusive; HCMV antiviral: -63*; Marburg entry inh: inconclusive; Lassa entry inh: inconclusive

What do the screens show for `O=C(Nc1ccc(OC(=O)c2ccncc2)cc1)c1ccncc1`?
FMDV inh: -10%; HCMV antiviral: 32; Marburg entry inh: inconclusive; Lassa entry inh: 20%

Results for COc1cccc(C2C(C(C)=O)=C(C)Nc3ncnn32)c1 (centres undefined) ?
FMDV inh: -3%; Marburg entry inh: 4%; Lassa entry inh: 20%

How did Cc1cc(NC(=O)CSc2ccc(F)cc2)no1 do in these assays?
FMDV inh: -12%; HCMV antiviral: inconclusive

Results for CCn1cnc2c(Nc3cccc(Cl)c3)nc(C#N)nc21 ?
FMDV inh: 3%; HCMV antiviral: 60

Results for O=C(Nc1ccccc1)C1C2CCC3C(CCC21)C3(Cl)Cl (centres undefined) ?
FMDV inh: -5%; HCMV antiviral: -20; Marburg entry inh: 0%; Lassa entry inh: inconclusive

How did COCCN(CCOC)Cc1c(O)ccc2c1O/C(=C\c1ccc(C)o1)C2=O do in these assays?
FMDV inh: 36%; HCMV antiviral: -88*; Marburg entry inh: 0%[46.1 µM]; Lassa entry inh: 4%[46.1 µM]

What do the screens show for `FC(F)(F)c1ccc(N2CCOCC2)c(Nc2nc3ccccc3n3cnnc23)c1`?
FMDV inh: 0%; HCMV antiviral: 25; Marburg entry inh: 4.1µM*; Lassa entry inh: inconclusive

What do the screens show for `COc1ccc(Nc2nc(N)c(C(=O)c3ccc(OC)cc3)s2)cc1`?
FMDV inh: 3%; HCMV antiviral: 1; Marburg entry inh: inconclusive; Lassa entry inh: inconclusive

What do the screens show for `Cc1ccc(NC(=O)Nc2cccn(Cc3c(F)cccc3Cl)c2=O)cc1`?
FMDV inh: 0%; HCMV antiviral: 33

What do the screens show for `CCC1CCCCN1CCCNC(=O)Cn1nc(-c2ccc(C)cc2)ccc1=O` (centres undefined)?
HCMV antiviral: -71*; Marburg entry inh: inconclusive; Lassa entry inh: -5%

Results for O=C(O)c1cccc2c1C(=O)c1ccc(-c3ccc(F)cc3F)cc1S2(=O)=O ?
FMDV inh: 0%; HCMV antiviral: -61*

How did COc1cc(C(O)c2nc(-c3cc4ccccc4o3)cs2)ccc1F (centres undefined) do in these assays?
FMDV inh: -8%; HCMV antiviral: -77*

How did O=C1/C(=C/c2cccnc2)CC/C1=C\c1cccnc1 do in these assays?
FMDV inh: 28µM*; HCMV antiviral: -99*; Marburg entry inh: inconclusive; Lassa entry inh: -3%[46.1 µM]

How did COc1ccc(NC(=O)Cn2c(=O)oc3ccccc32)cc1 do in these assays?
FMDV inh: -12%; HCMV antiviral: inconclusive; Lassa entry inh: 15%[46.1 µM]

What do the screens show for `CCOc1ccc(N(CC)C(=O)COc2cc(=O)n(C)c3ccccc23)cc1`?
FMDV inh: -9%; HCMV antiviral: -103*

Results for Cc1cc(NC(=O)CN2C(=O)/C(=C/c3cccc(Br)c3)SC2=S)no1 ?
FMDV inh: -7%; HCMV antiviral: 20; Marburg entry inh: 0%[46.1 µM]; Lassa entry inh: 15%[46.1 µM]

Results for CCOc1ccc(CN2CCCC(CO)(Cc3ccc(F)cc3)C2)cc1 (centres undefined) ?
FMDV inh: 1%; HCMV antiviral: 12; Marburg entry inh: 7.9µM*; Lassa entry inh: -40%[46.1 µM]

Results for c1ccn(-c2ncnc3sc4c(c23)CCCC4)c1 ?
FMDV inh: inconclusive; HCMV antiviral: inconclusive; Marburg entry inh: 28%; Lassa entry inh: -2%

Results for CC1CN(S(=O)(=O)c2ccc(NC(=O)c3cc(-c4ccccc4O)n[nH]3)cc2)CC(C)O1 (centres undefined) ?
FMDV inh: inconclusive; HCMV antiviral: -98*; Marburg entry inh: 12µM*; Lassa entry inh: 21µM*

Results for COC(=O)[C@@H]1[C@@H](C(=O)OC)C2(c3ccccc3-c3ccccc32)N(c2ccc(Cl)cc2)N1C#N ?
FMDV inh: 3.5µM*; HCMV antiviral: -82*; Marburg entry inh: 10µM*; Lassa entry inh: inconclusive

How did CCCCn1nc(NC(=O)CCC)c2cc3cc(OC)ccc3nc21 do in these assays?
FMDV inh: 29%; HCMV antiviral: -24; Marburg entry inh: 2%; Lassa entry inh: 13%

Results for Cc1c(C(=O)N(C)C)sc2c1c(=O)n(-c1ccc(Cl)cc1)c(=O)n2Cc1ccccc1F ?
FMDV inh: -12%; HCMV antiviral: 0; Lassa entry inh: -11%[46.1 µM]

Results for CC1(C)N=C(N)N=C(N)N1CCCCc1ccccc1 ?
FMDV inh: 0%; HCMV antiviral: -98*; Marburg entry inh: inconclusive; Lassa entry inh: inconclusive

How did Cn1cc(/C(Cc2ccccc2)=N\O)c2ccccc21 do in these assays?
FMDV inh: -8%; HCMV antiviral: 56; Marburg entry inh: inconclusive; Lassa entry inh: -23%

What do the screens show for `Cc1ccccc1/C=N\NC(=O)c1ccccc1-n1cccc1`?
FMDV inh: -17%; HCMV antiviral: 25; Marburg entry inh: 8%[14.2 µM]; Lassa entry inh: 13%

What do the screens show for `COc1ccc(Cc2nc3ccc(C(=O)NC(C)C)cc3o2)cc1`?
FMDV inh: 66%; HCMV antiviral: 135

Results for O=C(CN1CCN(C(=O)c2ccco2)CC1)Nc1ccc(Cl)c(S(=O)(=O)N2CCOCC2)c1 ?
FMDV inh: -19%; HCMV antiviral: -37; Marburg entry inh: 5%[46.1 µM]; Lassa entry inh: -2%

Results for Cc1ccc(-c2nnc(SCC(=O)N/N=C/c3c(C)nn(-c4ccccc4)c3C)n2-c2ccc(C)cc2)cc1 ?
FMDV inh: inconclusive; HCMV antiviral: -39; Marburg entry inh: inconclusive; Lassa entry inh: 7.1µM*

How did c1ccc(-c2ccccc2OCCCN2CCCCC2)cc1 do in these assays?
FMDV inh: -25%; HCMV antiviral: -38; Marburg entry inh: inconclusive; Lassa entry inh: 16µM*

What do the screens show for `Cc1ccc(/C=C/C(=O)c2ccccc(=O)c2O)c(C)c1`?
FMDV inh: inconclusive; HCMV antiviral: -82*; Marburg entry inh: inconclusive; Lassa entry inh: inconclusive

How did CCOCCCNC(=O)C(c1ccc(Cl)cc1)N(Cc1cccs1)C(=O)c1ccccn1 (centres undefined) do in these assays?
FMDV inh: -12%; HCMV antiviral: -33; Marburg entry inh: inconclusive

Results for Cc1ccc(-c2nc(CS(=O)CC(=O)N3CCN(c4ccc(F)cc4)CC3)c(C)o2)cc1 (centres undefined) ?
FMDV inh: inconclusive; HCMV antiviral: -63*!; Marburg entry inh: inconclusive; Lassa entry inh: inconclusive

Results for CCC(CC)C(=O)Nc1c(C(=O)N2CCN(c3ccccc3)CC2)oc2ccccc12 ?
FMDV inh: 22%; HCMV antiviral: -79*!; Marburg entry inh: inconclusive; Lassa entry inh: inconclusive

Results for Cc1ccc(C)c(NC(=O)Cn2c(=O)n(CCC(=O)NCc3ccc4c(c3)OCO4)c(=O)c3ccccc32)c1 ?
FMDV inh: 13%; HCMV antiviral: -2; Marburg entry inh: -7%[46.1 µM]; Lassa entry inh: -2%[46.1 µM]

Screens from PubChem BioAssay.
